The text below walks through data of PubChem BioAssay (NCATS).

For assay [1], the target named is Voltage-gated inwardly rectifying potassium channel KCNH2 (Homo sapiens) (UniProt Q12809). Nature of the assay: qHTS Assay for Small Molecule Inhibitors of the Human hERG Channel Activity (AID 588834).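 Note: lower thallium flux fluorescence means stronger hERG block; nearly all actives have a fitted effect of over 50% in size.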 Note: potency is the fitted concentration of half-maximal effect. An outline of the steps: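 Homogeneous FluxOR thallium flux assay using hERG-expressing U2OS cells (BacMam). Compound treatment about 10 minutes preceded stimulation; reduced fluorescence taken as channel block.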
(In general: qHTS replaces the single test concentration by a dilution series.)

The target of assay [2] is Luciferin 4-monooxygenase (Photinus pyralis) (UniProt P08659). Nature of the assay: Biochemical firefly luciferase enzyme assay for NPC (AID 624030).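 Note: purified P. pyralis luciferase at 10 nM with luciferin and ATP substrate; series mostly up to about 59 µM; nearly all actives have a fitted effect of over 70% in size.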 In short, it runs like this: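 Counter-screen for direct inhibition of the luciferase enzyme by approved-drug library compounds, run at 10 nM enzyme in 50 mM Tris acetate (final). Luminescence was read within 5 min of enzyme-buffer addition and normalized to PTC124 versus DMSO (0%).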

Assay [3] can be described thus: S16 Schwann cell viability assay (CellTiter-Glo assay) (AID 624031). Note: nearly all actives have a fitted effect of over 70% in size. Note: potency is the fitted concentration of half-maximal effect. An outline of the steps:
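Counter-screen for cytotoxicity: parental S16 rat Schwann cells lacking the PMP22 reporters, treated 24 h with compound, viability from cellular ATP by CellTiter-Glo luminescence, normalized to DMSO (0%) and no-cell wells.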
(Cellular ATP, detected with luciferase, serves as a proxy for viable cell number.)

The nature of assay [4]: S16 Schwann cell PMP22 intronic element firefly luciferase assay (AID 624032). Note: nearly all actives have a fitted effect of over 30% in size. Note: potency is the fitted concentration of half-maximal effect. In short, it runs like this: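 Rat S16 Schwann cells stably carrying a PMP22 intronic element-driven Fluc reporter were seeded overnight, then exposed to compounds for 24 h at 37 °C. Luminescence was normalized to PTC124 (positive control) and DMSO (0% activity).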
Assay [5] in a line: S16 Schwann cell PMP22 intronic element beta-lactamase assay (AID 624044; calls by dose curve; note: nearly all actives have a fitted effect of over 15% in size; note: potency is the fitted concentration of half-maximal effect). An outline of the steps:
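Beta-lactamase reporter under a PMP22 intronic regulatory element in stable S16 rat Schwann cells; 24 h compound exposure. 460 nm blue signal normalized between DMSO (0%) and potassium clavulanate, with 535 nm FRET tracking viability; curves classed by r2 and response.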

Values joined by “and” are separate entries in the source; they are usually repeats but may differ in a detail not shown here. Identical values can stand only once. Records with an inconclusive call do not appear. Active and inactive are the calls of the source. Unless noted, calls come from the whole dose curve; as a rule, active = well fitted curve in the direction sought with a large enough effect; inconclusive = small, poorly fitted or top-dose-only effect, or another doubt; inactive = no such curve, though single readings can be large; an effect the other way counts as inactive or inconclusive.

Chain of Luciferin 4-monooxygenase (Photinus pyralis) (P08659 whole entry, looked up): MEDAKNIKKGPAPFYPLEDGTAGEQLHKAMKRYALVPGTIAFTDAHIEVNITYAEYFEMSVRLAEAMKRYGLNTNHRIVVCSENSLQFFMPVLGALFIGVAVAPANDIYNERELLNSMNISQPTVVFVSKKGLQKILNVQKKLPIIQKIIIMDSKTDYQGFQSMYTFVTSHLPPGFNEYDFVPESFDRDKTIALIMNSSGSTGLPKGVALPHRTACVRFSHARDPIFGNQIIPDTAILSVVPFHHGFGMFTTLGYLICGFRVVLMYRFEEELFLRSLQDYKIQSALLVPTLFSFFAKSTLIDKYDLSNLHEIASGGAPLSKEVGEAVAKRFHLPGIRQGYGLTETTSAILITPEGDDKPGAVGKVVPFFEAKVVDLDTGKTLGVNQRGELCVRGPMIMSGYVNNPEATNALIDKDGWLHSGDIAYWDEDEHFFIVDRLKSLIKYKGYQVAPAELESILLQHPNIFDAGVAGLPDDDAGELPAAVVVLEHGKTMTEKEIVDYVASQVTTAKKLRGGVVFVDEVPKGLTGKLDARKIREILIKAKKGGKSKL
Chain of Voltage-gated inwardly rectifying potassium channel KCNH2 (Homo sapiens) (Q12809 whole entry, looked up): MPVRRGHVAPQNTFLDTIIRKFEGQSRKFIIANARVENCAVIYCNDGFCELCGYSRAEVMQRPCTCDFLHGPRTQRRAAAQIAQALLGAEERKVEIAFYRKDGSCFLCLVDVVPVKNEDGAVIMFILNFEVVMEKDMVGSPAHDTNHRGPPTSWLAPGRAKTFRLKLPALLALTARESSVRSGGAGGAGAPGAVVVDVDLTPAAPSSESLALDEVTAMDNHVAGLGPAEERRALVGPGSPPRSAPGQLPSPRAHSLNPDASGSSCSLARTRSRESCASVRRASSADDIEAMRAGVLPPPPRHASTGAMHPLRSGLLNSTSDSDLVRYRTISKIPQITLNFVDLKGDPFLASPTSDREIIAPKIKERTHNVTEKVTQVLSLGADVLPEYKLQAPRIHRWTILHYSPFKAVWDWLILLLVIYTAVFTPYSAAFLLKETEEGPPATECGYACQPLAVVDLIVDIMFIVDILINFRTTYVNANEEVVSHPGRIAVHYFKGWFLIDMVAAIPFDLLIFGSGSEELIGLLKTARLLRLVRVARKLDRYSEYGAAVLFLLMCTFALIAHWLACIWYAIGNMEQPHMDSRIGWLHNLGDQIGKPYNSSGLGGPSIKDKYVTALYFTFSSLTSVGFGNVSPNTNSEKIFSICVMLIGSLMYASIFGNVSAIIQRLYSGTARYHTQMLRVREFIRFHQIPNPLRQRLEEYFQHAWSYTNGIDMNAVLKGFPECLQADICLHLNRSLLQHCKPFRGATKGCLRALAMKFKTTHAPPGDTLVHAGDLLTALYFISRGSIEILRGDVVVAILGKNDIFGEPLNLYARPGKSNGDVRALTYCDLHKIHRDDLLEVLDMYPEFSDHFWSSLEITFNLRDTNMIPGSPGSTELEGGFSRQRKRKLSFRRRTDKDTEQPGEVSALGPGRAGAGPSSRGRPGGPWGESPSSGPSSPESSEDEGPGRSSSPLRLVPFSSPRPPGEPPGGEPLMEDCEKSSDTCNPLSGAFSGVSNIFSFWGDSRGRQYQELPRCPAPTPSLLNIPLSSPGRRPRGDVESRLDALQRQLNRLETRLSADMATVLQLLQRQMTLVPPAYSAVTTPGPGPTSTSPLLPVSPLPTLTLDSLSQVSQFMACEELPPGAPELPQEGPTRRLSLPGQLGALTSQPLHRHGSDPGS

On to `CCC(=O)c1ccc2c(c1)N(CCCN(C)C)c1ccccc1S2`, for which the Potency in assay [1] was 2.51 µM (active) and 4.47 µM (active). Also, in assay [2], the Potency result is “inactive”.
For the compound `c1ccc2c(c1)CCCC2C1=NCCN1` (stereo not drawn), the Potency result in assay [1] was “inactive”.
With `CN1CCN(CC(=O)N2c3ccccc3C(=O)Nc3cccnc32)CC1`, the Potency entry in assay [1], in assay [2], in assay [3] and in assay [4] was “inactive” in each case.
`O=C(O)CN(CCOCCOCCN(CC(=O)O)CC(=O)O)CC(=O)O`: the Potency entry in assay [1], in assay [2], in assay [3] and in assay [4] was “inactive” throughout.
For the compound `NS(=O)(=O)c1cc2c(cc1Cl)NC(C1CC3C=CC1C3)NS2(=O)=O` (stereo not drawn), the Potency entry in assay [1], in assay [2], in assay [3], in assay [4] and in assay [5] was “inactive” in each case.
With `CCn1ccnc1CC1COc2ccccc2O1` (stereo not drawn), the Potency entry in assay [1], in assay [2], in assay [3] and in assay [4] was “inactive” in each case.
Consider `O=C(O)CP(=O)(O)O`, for which the Potency result in assay [1], in assay [2], in assay [3] and in assay [4] was “inactive” in each case.
Take `Cc1scc2c1N(C(=O)CN1CCN(C)CC1)c1ccccc1NC2=O`: the Potency result in assay [1] and in assay [2] was “inactive” in each case.
For `CNCCC(Oc1ccccc1OC)c1ccccc1` (stereo not drawn), the Potency in assay [1] was 12.6 µM (active) and 6.31 µM (active). In addition, the Potency entry in assay [2], in assay [3], in assay [4] and in assay [5] was “inactive” throughout.
Take `CC1=NS(=O)(=O)c2cc(Cl)ccc2N1`: the Potency entry in assay [1], in assay [2] and in assay [3] was “inactive” each time.
For the compound `Brc1c(NC2=NCCN2)ccc2nccnc12`, the Potency entry in assay [1], in assay [2], in assay [3] and in assay [4] was “inactive” each time.
On to `OCCN1CCN(CCCN2c3ccccc3C=Cc3ccccc32)CC1`, for which the results for the Potency in assay [1], in assay [3] and in assay [4] were 12.6 µM (active), 28.7 µM (active) and 36.1 µM (active), respectively. For the same compound, the Potency entry in assay [2] was “inactive”.
`CC(=O)OCC1=C(C(=O)O)N2C(=O)[C@@H](NC(=O)Cc3cccs3)[C@H]2SC1`: the Potency entry in assay [1], in assay [2], in assay [3], in assay [4] and in assay [5] was “inactive” in each case.
In the case of `C[C@]12CCC(=O)C=C1CC[C@@H]1[C@@H]2CC[C@@]2(C)[C@H]1CC[C@]2(O)C(=O)CO`, the Potency result in assay [1], in assay [2], in assay [3] and in assay [4] was “inactive” in each case.
`c1cnc(N2CCN(Cc3ccc4c(c3)OCO4)CC2)nc1`: the Potency entry in assay [1], in assay [2], in assay [3], in assay [4] and in assay [5] was “inactive” throughout.
`C[N+](C)(C)CCOC(N)=O`: the Potency entry in assay [1], in assay [2], in assay [3] and in assay [4] was “inactive” in each case.
As to `CC(=O)[C@]1(O)Cc2c(O)c3c(c(O)c2[C@@H](O[C@H]2C[C@H](N)[C@H](O)[C@H](C)O2)C1)C(=O)c1ccccc1C3=O`, the results for the Potency in assay [1], in assay [3] and in assay [5] were 10 µM (active), 32.2 µM (active) and 0.0999 µM (active), respectively. Also, the Potency entry in assay [2] and in assay [4] was “inactive” each time.
Turning to `CCCCNc1ccc(C(=O)OCCN(C)C)cc1`, the Potency result in assay [1], in assay [2], in assay [3] and in assay [4] was “inactive” in each case.
For `CC(C)NNC(=O)c1ccncc1`, the Potency result in assay [1], in assay [2], in assay [3] and in assay [4] was “inactive” each time.
`CCN(CC)CCOCCOC(=O)C1(c2ccccc2)CCCC1`: in assay [1], the Potency was 12.6 µM (active). Besides, the Potency result in assay [2], in assay [3], in assay [4] and in assay [5] was “inactive” each time.
